Results taken from ChEMBL document CHEMBL1157539, “Thousands of chemical starting points for antimalarial lead identification” (Nature, 2010).

Assays:
Assay type in all cases: functional
Plasmodium falciparum [1] = assay: GSK_TCMDC: Inhibition of Plasmodium falciparum 3D7 in whole red blood cells, using parasite LDH activity as an index of growth. Test compounds present at 2uM
Plasmodium falciparum [2] = assay: GSK_TCMDC: Inhibition of Plasmodium falciparum Dd2 in whole red blood cells, using parasite LDH activity as an index of growth. Test compounds present at 2uM
HepG2 = assay: GSK_TCMDC: Percent inhibition of human HepG2 cell line. Test compounds present at 10uM.

| SMILES | Inhibition (Plasmodium falciparum [1]) | Inhibition (Plasmodium falciparum [2]) | Inhibition (HepG2) |
| --- | --- | --- | --- |
| O=C(NC1CCN(Cc2ccccc2)CC1)c1cc(C(=O)NC2CCN(Cc3ccccc3)CC2)cc(C(=O)NC2CCN(Cc3ccccc3)CC2)c1 | 100% | 100% | 13% |
| O=S(=O)(Nc1ccc(CCN2CCCCC2CCN2CCCC2)cc1)c1cccc2cccnc12 (centres undefined) | 100% | 0% | 20% |
| Cc1cc2nc(-c3ccc(SCC(=O)Nc4ccc5c(c4)OCCO5)nc3)[nH]c2cc1C | 85% | 6% | 17% |
| COc1ccc2nc(N=C3NC4(c5ccccc5)NC(=Nc5nc6ccc(OC)cc6[nH]5)NC4(c4ccccc4)N3)[nH]c2c1.O=C(O)C(F)(F)F (centres undefined) | 100% | 85% | 0% |
| O=c1ccccn1CCCC1CCCCN1 (centres undefined) | 96% | 0% | 0% |
| O=C(/C=C/c1ccc(Cl)c(Cl)c1)NCCCCCN1CCCN(C(=S)Nc2cccc(Cl)c2)CC1 | 93% | 7% | 19% |
| Cc1c(Cc2ccccc2)c(=O)oc2c(C)c3c(cc12)CN(CC(C)c1ccccc1)CO3 (centres undefined) | 98% | 98% | 1% |
| CN(C)CCOc1cc(NC(=O)Nc2ccc(-c3ccncc3)c3ccccc23)ccc1I | 97% | 46% | 35% |
| CCC(Cc1cnc2nc(N)nc(N)c2n1)c1ccc(C(=O)O)cc1 (centres undefined) | 93% | 0% | 15% |
| COc1ccc(CNc2nc(NCCc3ccccc3)c3cc(OC)c(OC)cc3n2)cc1OC | 100% | 100% | 48% |
| CCOc1c(Br)cc(Cl)cc1CNCCCNc1nc2ccccc2[nH]1.Cl | 98% | 3% | 27% |
| COc1ccc2[nH]ccc(=NN=Cc3ccccc3)c2c1 | 100% | 99% | 0% |
| CC(C)Cn1c(Sc2ccc(C#N)c([N+](=O)[O-])c2)nnc1-c1cccc(Cl)c1 | 98% | 95% | 24% |
| O=C(Nc1cccc(-c2ccc(-c3nc4cc(C(F)(F)F)ccc4[nH]3)cc2)c1)Nc1ccc(F)c(F)c1F | 100% | 99% | 45% |
| CCCn1c(O)nnc1SCC(=O)Nc1cc(C(F)(F)F)ccc1Cl | 96% | 94% | 0% |
| Cc1cc(Nc2ccc(OCc3ccccc3Cl)cc2)c2cc(Cl)ccc2n1.Cl | 100% | 58% | 33% |
| CC[C@H](C)[C@H](NC(=O)[C@H](CC1CCCCC1)[C@H](CC)N(O)C=O)C(=O)Nc1ccccn1 | 96% | 95% | 14% |
| O=C(/C=C/c1ccc(Cl)c(Cl)c1)NCCCCCN1CCCN(C(=O)Nc2ccc(F)c(Cl)c2)CC1 | 95% | 0% | 31% |
| O=C(NC1CCN(Cc2ccccc2)CC1)c1ccc(-c2nc3cc(F)c(F)cc3[nH]2)s1 | 100% | 97% | 6% |
| Cc1ccc(NC(=O)c2cccc(C#N)c2)cc1-c1ccc(C(=O)Nc2ccncc2)cc1 | 94% | 64% | 38% |
| C=CCOC(=O)N1CCC(CNCc2ccc(-c3ccc(-c4nc5ccccc5[nH]4)s3)cc2)C1.O=C(O)C(F)(F)F (centres undefined) | 100% | 76% | 29% |
| CCN(CC)CCOc1ccc(C(O)(C#CC(O)(c2ccc(OCCN(CC)CC)cc2)c2ccc([N+](=O)[O-])cc2)c2ccc([N+](=O)[O-])cc2)cc1 (centres undefined) | 98% | 97% | 55% |
| CCN(CCCN1CCCCC1)c1cc(C)nc(Nc2cccc(OC(F)(F)F)c2)n1.O=C(O)C(F)(F)F | 100% | 99% | 32% |
| Cc1cccc2nc(-c3ccc(-c4cccc(NC(=O)NCc5ccc(F)cc5)c4)cc3)[nH]c12 | 100% | 100% | 82% |
| CC(C)(C)C(=O)Nc1ccccc1Oc1ccc(Cl)cc1 | 92% | 96% | 54% |
| Cc1noc(C)c1-c1ccc(C(=C2CCCCCCC2)c2ccc(O)cc2)cc1 | 83% | 48% | 0% |
| CC(=O)c1cccc(S(=O)(=O)NCCCNc2nc3cc(C)cc(C)c3cc2C#N)c1 | 95% | 75% | 11% |
| COc1ccccc1/C=C/C(=O)N(C)C1CCN(CCCCCNC(=O)/C=C/c2ccc(Cl)c(Cl)c2)CC1 | 83% | 63% | 71% |
